Bioassay records deposited in PubChem by SRMLSC.
MK inhibit – S. pneumoniae MK inhibitors, primary screen, biochemical, PK/LDH-coupled NADH absorbance; mevalonate kinase [Streptococcus pneumoniae D39]; purified MK, PK/LDH-coupled NADH absorbance 340 nm; inhibition, % at 10 µM; 0.48% of 65,000 active;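 active = ranked among the strongest by inhibition in the single 10 µM screen, a fixed top-ranked set picked for dose follow-up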
Fluor 339 460 – intrinsic fluorescence of library compounds, ex339/em460 – biochemical, MLSMR library, data from DPM-DC assay, artefact control, profiling panel; AID 709, 2007; 5.5% of 65,000 active; compound autofluorescence, ex339/em460 nm, NADH buffer; hits give high values; 1 = no-compound wells, NADH background; fluorescence fold increase at 10 µM;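 active = at 10 µM, mean starting fluorescence two-fold or more over control wells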;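 also: signal is the first read of a kinetic run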
Spn PMK inh – S. pneumoniae PMK inhibitors, primary screen, biochemical, mevalonate pathway, pilot trial included; phosphomevalonate kinase (Streptococcus pneumoniae D39); purified PMK, PK/LDH-coupled NADH absorbance 340 nm; 0.49% of 65,000 active; inhibition, % at 10 µM;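 active = top-ranked compounds by inhibition in the single 10 µM screen, taking a fixed number of the strongest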
DPM-DC inhibit – S. pneumoniae DPM-DC inhibitors, primary screen, biochemical, PK/LDH-coupled NADH fluorescence; 0.49% of 65,000 active; calls only at 10 µM; diphosphomevalonate decarboxylase (Streptococcus pneumoniae D39); AID 556, 2006; purified DPM-DC;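 active = the 320 compounds with the highest percent inhibition in the single-dose primary screen, excluding strongly autofluorescent ones, cut at about 32% in these data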;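 also: kinetic rate of NADH fluorescence loss reporting ADP formed by the decarboxylase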
A340 absorber – compound light absorbance at 340 nm, profiling panel, artefact control, biochemical, MLSMR library, data from PS, PMK, MK assays | compound absorbance at 340 nm, fold over control | fold change at 10 µM | 65,000 tested, under 10 active | AID 708, 2007;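 active = at 10 µM dose, initial 340 nm absorbance at least 2 fold that of control wells; inactive = change under 2 fold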;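 also: initial absorbance extrapolated from kinetic A340 decline of NADH oxidation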
NADH enzymes – inhibitors of PK/LDH coupling enzymes, profiling panel, artefact control, biochemical, MLSMR library. coupled PK/LDH NADH assays, four targets. 0.02% of 65,000 active. IC50, µM (titrated, usually from 10 µM);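 active = single-dose screening hits from any of four coupled enzyme assays that gave an IC50 when retested across doses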;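 also: the DPM-DC format reads NADH fluorescence rather than 340 nm absorbance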
Of the large screens only hits and unclear results are named; the others gave an inactive call. An excerpt weighted towards active compounds, which were near 6.5% of everything screened.

CN1CCN(S(=O)(=O)c2ccc(NC(=O)c3ccc(Br)s3)cc2)CC1	none
O=c1c[n+]([O-])c2ccccc2n1OCc1ccccn1	none
COCCCNC(=O)c1ccccc1NS(C)(=O)=O	Fluor 339 460 3.4 (not shown: DPM-DC inhibit)
COc1ccccc1CNC(=O)C1CCN(S(=O)(=O)N2CC(C)CC(C)C2)CC1 (centres undefined)	Spn PMK inh 25
CCOc1cccc2cc(-c3nnc(-c4ccccc4)o3)c(=O)oc12	none
COc1ccc(Nc2oc(-c3cccs3)nc2C#N)cc1	none
Cc1ccc(C)c(C(=O)CC2(O)C(=O)N(C)c3ccccc32)c1 (centres undefined)	none
Cc1ccc2c(c1)N(CC(=O)OC(CC(C)C)C(=O)NC1CCCC1)C(=O)CO2 (centres undefined)	none
COCCCNC(=O)c1c(N)n(/N=C/c2cccnc2)c2nc3ccccc3nc12	Fluor 339 460 2.3 (not shown: DPM-DC inhibit)
CCCn1c(=NC(=O)c2ccncc2)c(C(=O)OCC)cc2c(=O)n3cccc(C)c3nc21	none
O=C1CCC(C(=O)N(Cc2ccco2)C2(C(=O)NC3CCCC3)CCCCC2)N1 (centres undefined)	DPM-DC inhibit active
COc1ccc2cc(C(=O)NCc3ccco3)c(=O)oc2c1	Fluor 339 460 3.3 (not shown: DPM-DC inhibit)
COC(=O)C(NC=O)C(O)(Cc1ccccc1)C(F)(F)F (centres undefined)	none
Cc1ccc2nc(Nc3ccccc3)c(/C=N/O)c(=O)n2c1	none
O=C(NC1CCCCC1)N(CCN1CCCC1)Cc1cc2cc3c(cc2[nH]c1=O)OCCO3	Fluor 339 460 3.6, DPM-DC inhibit active
O=C(CNC(=O)c1ccc(Cl)cc1)NCCCn1ccnc1	none
CCc1c(C)c2ccc(OCC(N)=O)cc2oc1=O	Fluor 339 460 3.67 (not shown: DPM-DC inhibit)
COc1ccc(S(=O)(=O)N(Cc2cc3ccc(OC)cc3[nH]c2=O)CC2COCCO2)cc1 (centres undefined)	Fluor 339 460 2.3
CCOCCOCN(C#N)c1nc(OC)nc(N(C)C)n1	none
O=C(c1coc(=O)c(Br)c1)N1CCOCC1	none
CCCC(=O)N1CCN(S(=O)(=O)c2cc(Cl)ccc2OC)CC1	Fluor 339 460 5.14 (not shown: DPM-DC inhibit)
CCN(C(=O)c1coc(=O)c(Br)c1)c1ccc2c(c1)OCO2	Fluor 339 460 3.4 (not shown: DPM-DC inhibit)
N#Cc1nc(-c2ccc(OCc3ccccc3)cc2)oc1NCc1ccco1	Fluor 339 460 2.4
COc1ccccc1Cn1c(-c2ccco2)nc2nc3ccccc3nc21	none
CCCc1[nH]nc2c1C(c1ccc(OC)c(Cn3nnc4ccccc43)c1)C(C#N)=C(N)O2 (centres undefined)	MK inhibit 51.0
CCN1CCN(c2cc(C)c3cc(NC(=O)c4ccncc4)ccc3n2)CC1	none
COC(=O)c1ccc2c(=O)n(CCN3CCOCC3)c(SCC(=O)NC3CCCCC3)nc2c1	none
CNc1nnc(-c2cccc(N(C)C)c2)s1	Fluor 339 460 2.9
COc1cc(-c2nnc(-c3ccncc3)o2)ccc1OCc1ccccc1	Fluor 339 460 2.4
CC1=C(C(=O)OC(C)C)C(c2cccs2)C2=C(CCCC2=O)N1 (centres undefined)	none
O=C(c1ccc(Cl)cc1)N1CCN(c2nc(N3CCCCC3)nc(N3CCCCC3)n2)CC1	none
CCN(CC)CCCNc1oc(-c2cccc(Cl)c2)nc1C#N	Fluor 339 460 3 (not shown: DPM-DC inhibit)
COc1ccc(C2CC(c3cccc(OC)c3OC)n3nnnc3N2)cc1 (centres undefined)	none
Cc1cccn2cc(-c3ccc(S(=O)(=O)N4CCOCC4)cc3)nc12	Fluor 339 460 2.2 (not shown: DPM-DC inhibit)
COc1ccc(-c2oc3ncn4nc(COc5ccccc5)nc4c3c2-c2ccc(OC)cc2)cc1	Fluor 339 460 2.4 (not shown: DPM-DC inhibit)
COc1ccc(-c2nc(-c3ccncc3)no2)cc1OC	none
CS(=O)(=O)N(CCc1ccccc1)CC(N)=O	none
Cc1cc(N2CCN(C)CC2)nc2ccc(NC(=O)CCC(=O)NCCC3=CCCCC3)cc12	Fluor 339 460 3.8
COc1nc(-c2ccc(C)cc2)ccc1-c1noc(-c2ccco2)n1	Fluor 339 460 2.36
O=C(c1cc2c(s1)-c1ccccc1OC2)N1CCCC1	Fluor 339 460 2.2 (not shown: DPM-DC inhibit)
Cc1ccc(-c2nc3ncccn3c2NC(=O)C2CC2)cc1	Fluor 339 460 5 (not shown: DPM-DC inhibit)
CCc1nc(N2CCN(C(=O)c3ccccc3)CC2)c(C#N)c2c1COC(C)(C)C2	Fluor 339 460 2.3 (not shown: DPM-DC inhibit)
O=C(Nc1ccc(-c2nc3cccnc3s2)cc1)c1ccco1	Fluor 339 460 2.1 (not shown: DPM-DC inhibit)
CC1CCCCC1NS(=O)(=O)c1ccc(S(=O)(=O)NCc2ccncc2)cc1 (centres undefined)	none
CCCN1CCN(CCCNC(=O)Cn2nc(-c3ccccc3)ccc2=O)CC1	Spn PMK inh 27.0
Cc1cc(N2CCOCC2)nc2ccc(NC(=O)C3CCC(C)CC3)cc12 (centres undefined)	Fluor 339 460 2.3 (not shown: DPM-DC inhibit)
CCCN(Cc1cc2cc(OC)ccc2[nH]c1=O)C(=O)c1ccncc1	none
CCOC(=O)c1cc2c(=O)n3ccccc3nc2n(CCOC)c1=NC(=O)C(C)(C)C	Fluor 339 460 2.3 (not shown: DPM-DC inhibit)
COc1ccccc1N1CCN(CC(O)c2ccc3cc[nH]c3c2)CC1 (centres undefined)	none
Cc1cnc(-c2nnc(N(C)C(=O)C3CCOC3)s2)cn1 (centres undefined)	Fluor 339 460 2
Cc1ccc(-n2c(Cn3cnc4ccccc43)nnc2SCC(=O)O)cc1	none
CC1(C)Cc2c(C#N)c(NCCN3CCOCC3)nc(-c3ccco3)c2CO1	none
COC(=O)c1cc(Br)c(=O)n(Cc2ccc(OC)c(OC)c2)c1	none
CCCCn1c(=NC(C)=O)c(C#N)cc2c(=O)n3cccc(C)c3nc21	Fluor 339 460 3.88 (not shown: DPM-DC inhibit)
Cc1nn(-c2ccccc2)c(Cl)c1C(=O)Nc1nnc(C2CCCC2)s1	none
CSCC[C@H](NC(=O)OC(C)(C)C)c1nnc(SCC(=O)Nc2ccc(C)cc2C)o1	none
COc1ccc(OC)c(CC(NC(C)=O)C(=O)NC2CCN(c3nc(C)cc(C)c3C#N)CC2)c1 (centres undefined)	Fluor 339 460 2.8
CCNc1nnc(-c2ccc(C)cc2)o1	none
Cc1c(NC(=O)c2ccc3c(c2)OCO3)c(=O)n(-c2ccccc2)n1C	none
COc1ccc(-c2nnc3sc(COc4ccccc4)nn23)cc1	none
Nc1c(C(=O)NCc2ccco2)sc2nc(N3CCOCC3)c3c(c12)CCCC3	Fluor 339 460 2.37 (not shown: DPM-DC inhibit)
COCCn1c(=NC(=O)c2ccc3c(c2)OCO3)c(C#N)cc2c(=O)n3cccc(C)c3nc21	none
CCC1CCCN1Cn1cnc2c([nH]c3ccc(OC)cc32)c1=O (centres undefined)	Fluor 339 460 2.98 (not shown: DPM-DC inhibit)
NC(=O)c1nsc(C(=O)N(CC(=O)NCc2ccc3c(c2)OCO3)C2CCCC2)c1N	Fluor 339 460 2.15 (no result: Spn PMK inh)
N#CCCn1c(-c2nonc2NC(=O)c2ccccc2Cl)nc2ccccc21	none
c1ccc(Cn2nnc3c(N4CCCCCC4)ncnc32)cc1	none
CCOC(=O)CSc1nc(N)c2c3c(sc2n1)CCCC3	none
